High-throughput results: PubChem, several laboratories
tim10-1 inh: growth inhibitors of tim10-1 mutant yeast, primary screen, luminescence, uHTS | 2.2% of 330,000 active | S. cerevisiae tim10-1 ts strain growth, BacTiter-Glo, 24 h | inhibition, % at 20 µM;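 active = inhibition of at least 40%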;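 also: mutant grown at 25 °C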
Rce1 inhib: yeast Rce1p protease inhibitors, primary screen, biochemical, fluorescence, cell-free homogeneous; 0.27% of 290,000 active; calls only; yeast membranes, quenched prenylated peptide cleavage fluorescence;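 active = fall in fluorescence gain of 50% or more versus controls, with final raw signal at or below 3038400; inconclusive = same 50% fall but final raw signal above 3038400; inactive = fall in fluorescence gain under 50%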
Target sequence (Q03530 whole entry, looked up): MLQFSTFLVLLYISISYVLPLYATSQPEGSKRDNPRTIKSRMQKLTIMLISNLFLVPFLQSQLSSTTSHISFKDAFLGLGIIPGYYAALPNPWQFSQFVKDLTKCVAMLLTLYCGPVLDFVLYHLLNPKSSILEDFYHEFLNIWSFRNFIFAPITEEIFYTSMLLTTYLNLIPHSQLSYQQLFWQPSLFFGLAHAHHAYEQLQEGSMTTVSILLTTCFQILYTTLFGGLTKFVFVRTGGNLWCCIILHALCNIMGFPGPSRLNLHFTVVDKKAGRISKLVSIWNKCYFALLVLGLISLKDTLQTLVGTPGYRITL
PfHsp90 yeast 2: growth inhibition of PfHsp90-expressing yeast, primary screen, antimalarial PfHsp90 inhibitor project, S. cerevisiae, BacTiter-Glo luminescence, single point, set 2. BacTiter-Glo ATP, 48 h; yeast lacking PDR1 and PDR3 efflux regulators. inhibition, % at 9.4 µM. 0.32% of 310,000 active;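 active = every replicate shows inhibition above about 80%, whatever the replicate mean, limit read from the data; inconclusive = mean inhibition reaches the set limit but some replicate falls short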
TIM10 inh: growth inhibitors of isogenic TIM10 control yeast, primary screen, counter-screen for tim10-1 yeast inhibitor project, luminescence, uHTS; S. cerevisiae TIM10 strain growth, BacTiter-Glo luminescence, 24 h; inhibition, % at 10 µM; 1.4% of 330,000 active; AID 463195, 2010;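 active = inhibition of 40% or more at the single tested concentration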;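 also: wild-type TIM10 isogenic control strain grown at permissive 25 °C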
tim23-1 inh: growth inhibitors of tim23-1 mutant yeast, primary screen, luminescence, uHTS; 1.3% of 330,000 active; S. cerevisiae tim23-1 growth, BacTiter-Glo luminescence, 24 h; inhibition, % at 20 µM;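 active = growth inhibition of the mutant yeast at or above 50%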;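 also: temperature-sensitive mutant grown at 25 °C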
TIM10 conf: growth inhibitors of wild-type TIM10 yeast, confirmation, counter-screen for tim10-1 synthetic lethality project, single concentration, luminescence, S. cerevisiae; inhibition, % at 10 µM; S. cerevisiae tim10 strain growth, BacTiter-Glo luminescence, 24 h; 63% of 4,600 active; shares compounds with TIM10 inh; AID 463215, 2010;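 active = inhibition of yeast growth at or above a set limit in either of two replicates at 10 µM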; also: this counterscreen used the strain with wild-type TIM10
tim23-1 conf: tim23-1 mutant yeast growth inhibitors, confirmation, luminescence, single concentration | inhibition, % at 20 µM | shares compounds with tim23-1 inh | 83% of 4,400 active | AID 463218, 2010 | S. cerevisiae tim23-1 growth, BacTiter-Glo luminescence, 24 h;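 active = inhibition above about 39% in either of two replicate wells at 20 µM, limit read from the data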;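 also: temperature-sensitive tim23-1 mutant grown at 25 °C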
Of the large screens only hits and unclear results are named; the others gave an inactive call (follow-up assays come after a bar, where shown). An excerpt weighted towards active compounds, which were near 3.7% of everything screened.

CC(C)(C)n1nc(-c2ccc(Cl)cc2)c2c(N)ncnc21	TIM10 inh 50, tim23-1 inh 63 | TIM10 conf 47 | tim23-1 conf 62
O=C(CSc1nnnn1-c1ccc(O)cc1)c1cc2ccccc2o1	none
COc1ccc(C(=O)O/N=C(\N)Cc2ccc(Cl)cc2)cc1OC	TIM10 inh 79, tim23-1 inh 68 | TIM10 conf 86 | tim23-1 conf 49
C=CCN1C(=O)NC(c2ccccc2)(C(F)(F)F)S/C1=C(\C#N)c1nnc(N2CCOCC2)n1-c1ccccc1 (stereo not given)	none (no result: Rce1 inhib)
COc1ccc(-n2c(NN)nc3sc4c(c3c2=O)CCCC4)cc1	TIM10 inh 49, tim23-1 inh 70 (no result: PfHsp90 yeast 2) | TIM10 conf inactive | tim23-1 conf 62
COc1ccc(C(=O)Nc2ccc3ccccc3c2)c(OC)c1	TIM10 inh 57, tim23-1 inh 60 | TIM10 conf 62 | tim23-1 conf 80
O=[S@]1Oc2ccccc2-c2ccccc21	PfHsp90 yeast 2 110, TIM10 inh 58, tim23-1 inh 69 | TIM10 conf 76 | tim23-1 conf inactive
Cc1cccc(C(=O)Oc2ccc(/C=N/O)cc2)c1	TIM10 inh 42, tim23-1 inh 62 | TIM10 conf 32 | tim23-1 conf 50
O=C(Cc1c(F)cccc1Cl)Nc1ccc(S(=O)(=O)N2CCOCC2)cc1	none
O=C(NC(=S)NNC(=O)c1ccccc1O)c1cccs1	TIM10 inh 51, tim23-1 inh 53 | TIM10 conf 47 | tim23-1 conf 66
CCOC(=O)/C(=N\Nc1ccc(Cl)cc1)Sc1nnc(-c2ccc(OC)cc2)n1C	none
O=C(Cc1ccccc1)Nc1nc(-c2cccs2)cs1	none
CC(CN1CCOCC1)OC(=O)c1ccc2c(c1)OCCO2 (stereo not given)	TIM10 inh 41, tim23-1 inh 72 | TIM10 conf inactive | tim23-1 conf 47
Cc1cc(=O)oc2cc(OCc3ccc(C(=O)N4CCN(c5ccc([N+](=O)[O-])cc5)CC4)cc3)ccc12	none (no result: tim10-1 inh, TIM10 inh, tim23-1 inh)
Cc1ccccc1/C=N/n1c(-c2ccccn2)n[nH]c1=S	none
CC1=CC(C)(C)NC(=S)N1C(C)c1ccccc1 (stereo not given)	TIM10 inh 46, tim23-1 inh 62 | TIM10 conf inactive | tim23-1 conf inactive
COc1cccc(OCc2cc(C(=O)N3CCN(C)C(c4ccccc4)C3)no2)c1 (stereo not given)	PfHsp90 yeast 2 inconclusive, TIM10 inh 41, tim23-1 inh 53 | TIM10 conf 50 | tim23-1 conf 48
COc1ccc(C/C(N)=N/OC(=O)c2cccc([N+](=O)[O-])c2)cc1	TIM10 inh 72, tim23-1 inh 73 | TIM10 conf 86 | tim23-1 conf 68
CC(=O)Nc1cccc(NC(=O)CSc2nc(=O)n(Cc3ccncc3)c3c2CCC3)c1	none
Cc1ccc(C)c(NC(=S)N2CCN(CCO)CC2)c1	none
Cc1cc(C)n(-c2ccc(NC(=O)C3CCCCN3C(=O)c3cc(C)oc3C)cc2)n1 (stereo not given)	none
COc1ccc2[nH]c(C)c(CCNC(=S)Nc3cc(C)ccc3C)c2c1	none
CCOc1ccc2cc(C#N)c(SCC(=O)N3CCC(C)CC3)nc2c1	TIM10 inh 59, tim23-1 inh 52 (no result: PfHsp90 yeast 2) | TIM10 conf inactive | tim23-1 conf 50
NC(=O)c1cc(Br)cc(C2CCCCC2)c1O	TIM10 inh 53, tim23-1 inh 65 | TIM10 conf 76 | tim23-1 conf inactive
O=C(NC(=S)NNC(=O)c1ccccc1O)c1ccccc1	TIM10 inh 49, tim23-1 inh 62 | TIM10 conf 42 | tim23-1 conf inactive
Cc1ccc2nc(NC(=O)Cn3nc(C)c([N+](=O)[O-])c3C)sc2c1	TIM10 inh 48, tim23-1 inh 51 | TIM10 conf inactive | tim23-1 conf 65
COc1ccc(Cl)cc1C(=O)O/N=C(\N)c1ccc(Cl)cc1	TIM10 inh 79, tim23-1 inh 89 | TIM10 conf 83 | tim23-1 conf 44
CC(C)(C)n1nc(-c2ccc(F)cc2)c2c(N)ncnc21	TIM10 inh 69, tim23-1 inh 73 | TIM10 conf 51 | tim23-1 conf 61
CCN1CCCC1CNC(=O)C1CCN(C(=O)c2cc3sccc3n2Cc2ccc(F)cc2)CC1 (stereo not given)	none
Oc1c(Br)cc(Br)cc1CNc1ccccn1	TIM10 inh 51, tim23-1 inh 67 | TIM10 conf inactive | tim23-1 conf 74
CCOc1ccccc1-c1cc(-c2n[nH]c(=S)n2CC)c2ccccc2n1	none
CC(OC(=O)/C=C/c1ccc2ccccc2n1)C(=O)N(C)c1ccccc1 (stereo not given)	TIM10 inh 43, tim23-1 inh 52 (no result: Rce1 inhib) | TIM10 conf 42 | tim23-1 conf 53
Cc1cccc(N2CCN(C(=O)NC(C)c3ccc(F)c(F)c3)CC2)c1C (stereo not given)	none
COc1ccc(S(N)(=O)=O)cc1C(=O)OCC1CCCCC1	none (no result: Rce1 inhib)
Cc1ccc2nc(NC(=O)COC(=O)c3ccccn3)sc2c1	TIM10 inh 43, tim23-1 inh 59 (no result: PfHsp90 yeast 2) | TIM10 conf inactive | tim23-1 conf 70
N/C(Cc1ccc(Cl)cc1)=N\OC(=O)Cc1ccc([N+](=O)[O-])cc1	TIM10 inh 77, tim23-1 inh 55 | TIM10 conf inactive | tim23-1 conf 72
S=C(NCc1ccccc1)N/N=C/c1cccs1	none
Cc1ccc(-c2cc(-c3n[nH]c(=S)n3C)c3ccccc3n2)cc1	TIM10 inh 50, tim23-1 inh 52 | TIM10 conf 48 | tim23-1 conf 59
COc1cc2c(cc1OC)C(c1cccs1)NCC2 (stereo not given)	none
Cc1ccccc1C1=NC(C(F)(F)F)(C(F)(F)F)c2c(n(C)c(=O)n(C)c2=O)N1	none
N/C(=N\OC(=O)C1CCCCC1)c1ccncc1	none
Cc1cccc(N2CCN(C(=O)c3noc4c3COc3ccc(C)cc3-4)CC2C)c1 (stereo not given)	none
C[C@H]1COC(=O)[C@@H](Cc2ccc(F)cc2)C/C=C\C[C@@H](CC(=O)N[C@@H](CO)Cc2ccccc2)C(=O)N1	none (no result: Rce1 inhib)
CC1=C(C)/C(=N/OC(=O)c2cccc([N+](=O)[O-])c2)C=CC1=O	TIM10 inh 41, tim23-1 inh 62 (no result: PfHsp90 yeast 2) | TIM10 conf inactive | tim23-1 conf 86
O=C(c1ccccc1[N+](=O)[O-])n1cnc2ccccc21	none
CCOc1cc(Br)c(Br)c(C=Nc2ccc(NC(C)=O)cc2)c1O	TIM10 inh 71, tim23-1 inh 76 | TIM10 conf 90 | tim23-1 conf inactive
O=C(NC(=S)Nc1cnc2ccccc2c1)c1ccccc1	TIM10 inh 51, tim23-1 inh 53 | TIM10 conf 54 | tim23-1 conf 69
O=C(NCc1cccc(C(F)(F)F)c1)C1CCC(=O)N(C2CCCCCC2)C1 (stereo not given)	none
